Assay [1] concerns the target ATP-dependent translocase ABCB1 (Homo sapiens) (UniProt P08183). Kind of assay: MDR1 (ABCB1) efflux transporter inhibition, cell-based (AID 377; in the data active means fluorescence slope change above about 50%). Particulars: MDR1-expressing cells, fluorescent substrate accumulation slope; stronger effect = higher value; concentration not given here.
Assay [2] in a line: polyglutamine-triggered caspase-3 activation inhibitors, cell-based (AID 1583). As to conditions: polyglutamine-induced caspase-3 activation, cell assay; stronger effect = higher value;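 tested at 10 µM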.
Assay [3] can be described thus: suppressors of polyQ aggregation in yeast, 75Q-TubU reporter (AID 1593). As to conditions: Yeast 75Q polyglutamine aggregation reporter.
Assay [4] in a line: rescue of polyQ-huntingtin neuronal dysfunction in worms, whole organism, C. elegans mechanosensory neurons, N-terminal huntingtin (AID 1599). Particulars: touch response, stronger effect = higher value.
Assay [5] in a line: inhibitors of mitochondrial cytochrome c release, biochemical, purified mitochondria (AID 1603).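 Further: mouse liver mitochondria challenged with calcium chloride; signal normalized to the plate average as 100%.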 As to conditions: stronger effect = lower value.
A short description of assay [6]: inhibitors of polyQ protein aggregation (AID 1604). Particulars: polyglutamine-induced protein aggregation inhibition assay; stronger effect = higher value; tested at 2.5 µM.
Assay [7] is described as follows: enhancers of glutamate uptake in motor neurons, MN-1 cell line (AID 1612).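 Further: tested at 1 µM final; 0% = mean of DMSO vehicle wells on each plate; positive means more glutamate uptake than control and negative means less.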 As to conditions: MN-1 motor neuron cells, stronger effect = higher value.
Assay [8] in a line: suppressors of polyglutamine aggregation in yeast, 75Q-TubH (AID 1616). As to conditions: S. cerevisiae 75Q-TubH polyglutamine aggregation suppression; stronger effect = higher value.
Assay [9] in a line: liver-stage malaria parasite growth inhibition, primary screen, cell-based, HepG2, luciferase luminescence, HepG2 viability (AID 624349; in the data active means parasite load remaining mostly below about 12%, no sharp cut-off; inactive means mostly above about 10%;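 further: 100% = mean of DMSO negative control wells on the same plate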). As to conditions: P. berghei liver stage in HepG2, luciferase luminescence, concentration not given here; parasite load remaining: stronger effect = lower value; viability: measured here: HepG2 viability without parasites.
Assay [10] concerns the target 6-phosphogluconate dehydrogenase, decarboxylating (Homo sapiens) (UniProt P52209). Kind of assay: 6PGD enzyme inhibitors, primary screen, biochemical, human, recombinant enzyme, NADPH absorbance (AID 1159550;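 active means at least 20% inhibition of 6-phosphogluconate dehydrogenase activity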). Particulars: recombinant 6PGD, NADPH absorbance 341 nm; at 10 µM; stronger effect = higher value.
For assay [11], the system named is Aerobactin synthetase IucA (Klebsiella pneumoniae hvKP1). Kind of assay: Biochemical IucA enzyme inhibition primary screen of the Spectrum library (AID 1346200).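 Further: 100% = wells without compound and 0% = wells lacking enzyme.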 As to conditions: malachite green pyrophosphate, A620, at 8 µM, stronger effect = lower value.
The nature of assay [12]: sensitizers of A549 cells to miR-34 induction, primary screen, imaging, A549 dox-inducible miR-34, nuclei and caspase counts (AID 1347080;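 active means compounds whose cell count with miR-34 switched on is under 0.7 times the count with it off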). As to conditions: A549 miR-34 inducible, Hoechst nuclei count, 48 h.
In assay [13] the target is NAD(+) hydrolase SARM1 (Homo sapiens) (UniProt Q6SZW1). The assay is described as follows: SARM1 TIR NADase inhibitors, cell lysate, NAD-Glo luminescence (AID 1508614;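 active means compound whose remaining NAD level is above about 45 nM, limit read from the data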). As to conditions: SAM-TIR HEK293T lysate NADase, at 1 µM, stronger effect = higher value.
Assay [14] has as its target Mitogen-activated protein kinase 7 (Homo sapiens) (UniProt Q13164). The assay is described as follows: ERK5 transactivation activators in reporter cells, primary screen, cell-based, HTS (AID 1508626;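 active means luciferase signal above three times the same-plate solvent-only control wells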;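 further: luciferase driven by Gal4-ERK5 fusion binding five Gal4 sites before minimal TATA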). As to conditions: HeLa Gal4-ERK5 transactivation, 18 h, at 5 µM, stronger effect = higher value.
Assay [15] in a line: antimalarial activity against Dd2 strain (AID 2302;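 active means growth inhibition above 50% at the single 2 µM test dose, taken to imply half-maximal potency below 2 µM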;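 further: 0% = DMSO untreated growth and 100% = chloroquine plus artemisinin killed control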). As to conditions: P. falciparum Dd2 in RBCs, LDH growth readout, 72 h; at 2 µM; stronger effect = higher value.
Assay [16] is described as follows: HepG2 cytotoxicity, primary screen, cytotoxicity control for P. falciparum antimalarial project, cell-based, ATP luminescence (AID 2303;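 active means inhibition above 50%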;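 further: 0% = DMSO wells and 100% = digitonin-killed cells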). As to conditions: HepG2 viability, 24-48 h, at 10 µM, stronger effect = higher value.
Assay [17] has as its target L-lactate dehydrogenase (Plasmodium falciparum (isolate CDC / Honduras)) (UniProt Q27743). Kind of assay: PfLDH activity inhibition – cell lysate, 3D7 strain, counter-screen for P. falciparum growth inhibition project (AID 2304).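 Further: 0% = vehicle and 100% = reference inhibitor.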 As to conditions: P. falciparum 3D7 crude extract, LDH APAD/NBT absorbance; at 2 µM; stronger effect = higher value.
The target in assay [18] is Calcium-dependent protein kinase 1 (Plasmodium falciparum (isolate 3D7)) (UniProt P62344). The assay is described as follows: PfCDPK1 kinase inhibitors, biochemical, TCAMS library (AID 1159585; cut-off not given, nearly all actives have IC50 up to about 0.98 µM;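 further: inhibitors leave more ATP so luminescence rises with inhibition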). As to conditions: recombinant PfCDPK1, Kinase-Glo ATP depletion luminescence.
Assay [19] has as its target Plasmodium falciparum protein kinase 6 (PK6, PF3D7_1337100) (UniProt Q8IDW1). Kind of assay: PfPK6 kinase inhibitors, biochemical, TCAMS library (AID 1159586). Particulars: recombinant PfPK6, Kinase-Glo ATP depletion luminescence. (Kinase-Glo reads ATP consumption through a luciferase reaction.)
The target in assay [20] is Protein kinase 7 (PK7), Plasmodium falciparum 3D7 (PF3D7_0213400) (UniProt Q7YTF7). The assay is described as follows: inhibition of Plasmodium PK7 catalytic activity – biochemical, TCAMS antimalarial set, Kinase-Glo luminescence (AID 1159587). As to conditions: recombinant PfPK7, Kinase-Glo ATP depletion luminescence.
For assay [21], the target named is Calcium-dependent protein kinase 4 (Plasmodium falciparum (isolate 3D7)) (UniProt Q8IBS5). The assay is described as follows: PfCDPK4 kinase inhibitors, biochemical, TCAMS library (AID 1159588; cut-off not given, nearly all actives have IC50 up to about 0.91 µM). Particulars: recombinant PfCDPK4, Kinase-Glo ATP depletion luminescence.
Assay [22] in a line: mitochondrial permeability transition inhibitors (AID 1580). Particulars: isolated mitochondria, permeability transition inhibition.
Assay [23] in a line: protection against mutant huntingtin cytotoxicity, PC12 cells, LDH release (AID 1610). As to conditions: PC12 mutant huntingtin toxicity, final LDH at 4 uM, stronger effect = lower value. For orientation: Release of lactate dehydrogenase indicates damage to the cell membrane.
Assay [24] in a line: inhibition of 3D7 malaria parasite growth – strain 3D7 (AID 2306).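 Further: 0% = DMSO wells and 100% = chloroquine plus artemisinin control wells.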 Particulars: P. falciparum 3D7 erythrocytic growth, LDH absorbance, 72 h; at 2 µM; stronger effect = higher value.
[25] abbreviates: measured here: relative caspase fold change +Dox/-Dox.
Where [26] appears, read: measured here: total cells with miR-34 induction, stronger effect = lower value.
[27] abbreviates: measured here: total cells without miR-34 induction.

As a reminder, the inhibition is the relative decrease from the control value, in per cent. The term viability denotes a per cent measure of how many cells are alive, often set against a control. One may read the EC50 as the concentration that produces a half-maximal response.

Values joined by “and” are separate entries in the source; they are usually repeats but may differ in a detail not shown here. Equal entries are not always repeated. Records with an inconclusive call do not appear. For some of these results: Measured potencies and affinities stand elsewhere. Active and inactive are the calls of the source. Unless noted, how the calls were made is not given here.

Sequence of Mitogen-activated protein kinase 7 (Homo sapiens) (Q13164 whole entry, looked up, the tested form may be a part): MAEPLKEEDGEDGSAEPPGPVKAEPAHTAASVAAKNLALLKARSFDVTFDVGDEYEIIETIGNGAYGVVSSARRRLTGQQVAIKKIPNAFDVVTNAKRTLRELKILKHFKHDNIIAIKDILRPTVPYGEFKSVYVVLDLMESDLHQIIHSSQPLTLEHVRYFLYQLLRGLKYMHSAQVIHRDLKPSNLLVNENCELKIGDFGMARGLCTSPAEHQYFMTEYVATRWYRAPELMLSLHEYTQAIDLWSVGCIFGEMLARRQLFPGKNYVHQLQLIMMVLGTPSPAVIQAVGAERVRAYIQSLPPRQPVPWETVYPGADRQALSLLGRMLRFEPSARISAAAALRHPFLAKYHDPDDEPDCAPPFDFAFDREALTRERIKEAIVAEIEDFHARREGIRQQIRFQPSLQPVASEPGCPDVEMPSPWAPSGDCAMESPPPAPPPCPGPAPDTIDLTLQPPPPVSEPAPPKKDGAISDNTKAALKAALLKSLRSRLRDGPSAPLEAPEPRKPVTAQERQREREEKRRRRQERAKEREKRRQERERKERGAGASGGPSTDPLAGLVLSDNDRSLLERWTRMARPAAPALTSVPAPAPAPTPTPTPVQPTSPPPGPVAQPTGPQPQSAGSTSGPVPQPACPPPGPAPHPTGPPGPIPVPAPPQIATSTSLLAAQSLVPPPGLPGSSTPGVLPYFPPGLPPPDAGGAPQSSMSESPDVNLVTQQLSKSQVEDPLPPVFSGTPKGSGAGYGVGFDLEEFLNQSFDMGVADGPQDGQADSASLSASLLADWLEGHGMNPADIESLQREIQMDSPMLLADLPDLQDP
Sequence of 6-phosphogluconate dehydrogenase, decarboxylating (Homo sapiens) (P52209 whole entry, looked up): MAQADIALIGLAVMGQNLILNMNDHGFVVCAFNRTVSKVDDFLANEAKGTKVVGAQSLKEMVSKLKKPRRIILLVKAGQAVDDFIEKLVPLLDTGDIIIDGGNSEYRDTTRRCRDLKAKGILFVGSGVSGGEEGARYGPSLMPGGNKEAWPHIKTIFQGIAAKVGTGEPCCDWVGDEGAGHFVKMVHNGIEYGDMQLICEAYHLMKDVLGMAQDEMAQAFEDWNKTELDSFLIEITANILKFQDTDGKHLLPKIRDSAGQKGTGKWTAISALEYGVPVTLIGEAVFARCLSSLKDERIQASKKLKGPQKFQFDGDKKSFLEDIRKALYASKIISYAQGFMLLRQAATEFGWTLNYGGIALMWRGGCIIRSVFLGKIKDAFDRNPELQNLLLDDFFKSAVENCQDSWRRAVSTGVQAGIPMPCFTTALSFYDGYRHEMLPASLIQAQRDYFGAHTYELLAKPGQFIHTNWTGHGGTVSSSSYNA
Sequence of Calcium-dependent protein kinase 1 (Plasmodium falciparum (isolate 3D7)) (P62344 whole entry, looked up): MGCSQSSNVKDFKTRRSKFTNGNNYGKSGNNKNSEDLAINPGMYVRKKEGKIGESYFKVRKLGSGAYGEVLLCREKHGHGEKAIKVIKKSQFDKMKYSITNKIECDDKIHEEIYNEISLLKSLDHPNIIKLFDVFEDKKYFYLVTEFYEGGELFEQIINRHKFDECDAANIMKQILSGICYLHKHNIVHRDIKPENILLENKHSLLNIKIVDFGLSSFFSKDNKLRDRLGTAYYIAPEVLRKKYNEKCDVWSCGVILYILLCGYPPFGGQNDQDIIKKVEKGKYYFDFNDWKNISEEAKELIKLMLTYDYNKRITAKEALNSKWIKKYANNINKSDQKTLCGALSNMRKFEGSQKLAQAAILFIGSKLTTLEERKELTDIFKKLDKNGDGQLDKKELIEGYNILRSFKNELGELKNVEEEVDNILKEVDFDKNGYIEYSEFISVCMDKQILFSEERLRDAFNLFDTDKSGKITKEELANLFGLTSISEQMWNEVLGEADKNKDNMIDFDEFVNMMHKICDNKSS
Sequence of Calcium-dependent protein kinase 4 (Plasmodium falciparum (isolate 3D7)) (Q8IBS5 whole entry, looked up): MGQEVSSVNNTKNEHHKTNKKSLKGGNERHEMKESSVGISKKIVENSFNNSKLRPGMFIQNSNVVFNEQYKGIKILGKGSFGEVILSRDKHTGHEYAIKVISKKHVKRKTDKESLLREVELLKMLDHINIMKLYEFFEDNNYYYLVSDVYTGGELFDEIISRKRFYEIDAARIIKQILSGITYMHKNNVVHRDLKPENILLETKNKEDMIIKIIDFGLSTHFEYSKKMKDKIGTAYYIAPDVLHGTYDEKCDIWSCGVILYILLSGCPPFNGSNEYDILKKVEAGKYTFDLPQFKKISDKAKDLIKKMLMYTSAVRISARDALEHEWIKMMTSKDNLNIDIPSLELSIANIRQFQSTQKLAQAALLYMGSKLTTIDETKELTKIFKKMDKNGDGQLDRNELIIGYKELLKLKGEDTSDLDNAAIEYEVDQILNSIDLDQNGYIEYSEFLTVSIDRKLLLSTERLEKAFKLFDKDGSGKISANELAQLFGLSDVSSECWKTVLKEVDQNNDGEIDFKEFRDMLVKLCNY
Sequence of Plasmodium falciparum protein kinase 6 (PK6, PF3D7_1337100) (Q8IDW1 1-305): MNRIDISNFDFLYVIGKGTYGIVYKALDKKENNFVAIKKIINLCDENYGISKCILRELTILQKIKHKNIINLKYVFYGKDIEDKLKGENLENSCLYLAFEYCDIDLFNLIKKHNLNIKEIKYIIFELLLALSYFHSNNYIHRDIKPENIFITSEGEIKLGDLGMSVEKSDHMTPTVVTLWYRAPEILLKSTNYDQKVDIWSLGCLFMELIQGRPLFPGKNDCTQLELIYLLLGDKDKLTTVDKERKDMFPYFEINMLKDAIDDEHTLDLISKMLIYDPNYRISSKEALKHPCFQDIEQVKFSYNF
Sequence of Protein kinase 7 (PK7), Plasmodium falciparum 3D7 (PF3D7_0213400) (Q7YTF7 1-343): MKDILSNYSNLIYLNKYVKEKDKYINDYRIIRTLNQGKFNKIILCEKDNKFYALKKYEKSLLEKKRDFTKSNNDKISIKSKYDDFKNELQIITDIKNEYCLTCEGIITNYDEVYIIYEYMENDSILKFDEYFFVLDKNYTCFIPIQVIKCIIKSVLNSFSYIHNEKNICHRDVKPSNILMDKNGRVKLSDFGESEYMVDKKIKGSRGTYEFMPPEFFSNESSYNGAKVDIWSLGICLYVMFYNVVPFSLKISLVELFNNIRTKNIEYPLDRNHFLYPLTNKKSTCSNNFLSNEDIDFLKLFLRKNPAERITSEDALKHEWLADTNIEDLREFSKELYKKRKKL
Sequence of L-lactate dehydrogenase (Plasmodium falciparum (isolate CDC / Honduras)) (Q27743 whole entry, looked up): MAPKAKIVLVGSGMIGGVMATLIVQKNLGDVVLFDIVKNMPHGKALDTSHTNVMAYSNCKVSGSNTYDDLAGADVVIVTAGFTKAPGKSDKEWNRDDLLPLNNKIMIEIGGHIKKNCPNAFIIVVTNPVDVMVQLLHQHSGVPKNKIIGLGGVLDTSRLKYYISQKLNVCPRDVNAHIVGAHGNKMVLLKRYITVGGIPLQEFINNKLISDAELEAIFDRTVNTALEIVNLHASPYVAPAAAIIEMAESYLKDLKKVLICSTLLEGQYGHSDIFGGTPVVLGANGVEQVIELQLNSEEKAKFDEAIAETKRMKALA
Sequence of NAD(+) hydrolase SARM1 (Homo sapiens) (Q6SZW1 whole entry, looked up, the tested form may be a part): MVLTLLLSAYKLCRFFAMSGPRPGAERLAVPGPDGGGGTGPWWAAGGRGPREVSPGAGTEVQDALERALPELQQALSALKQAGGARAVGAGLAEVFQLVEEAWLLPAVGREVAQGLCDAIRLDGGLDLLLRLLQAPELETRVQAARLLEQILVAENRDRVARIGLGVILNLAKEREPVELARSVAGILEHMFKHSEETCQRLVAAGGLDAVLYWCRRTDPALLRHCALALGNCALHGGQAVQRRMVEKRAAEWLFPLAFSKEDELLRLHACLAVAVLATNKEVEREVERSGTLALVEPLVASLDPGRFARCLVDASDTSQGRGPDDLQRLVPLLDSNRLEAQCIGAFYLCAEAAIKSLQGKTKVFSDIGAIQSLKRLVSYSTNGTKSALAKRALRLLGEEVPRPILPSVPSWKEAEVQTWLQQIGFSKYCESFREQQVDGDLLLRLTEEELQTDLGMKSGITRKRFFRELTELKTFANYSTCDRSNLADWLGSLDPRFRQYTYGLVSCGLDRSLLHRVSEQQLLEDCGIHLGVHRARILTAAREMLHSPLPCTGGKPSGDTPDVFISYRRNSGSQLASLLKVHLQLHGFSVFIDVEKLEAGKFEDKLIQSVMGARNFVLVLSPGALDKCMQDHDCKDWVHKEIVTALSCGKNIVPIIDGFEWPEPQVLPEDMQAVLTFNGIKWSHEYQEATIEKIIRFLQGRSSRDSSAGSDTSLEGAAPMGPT

As to `C[CH2][Hg][S]c1ccccc1C(=O)O`, the fluorescence slope change in assay [1] is -19.9% (inactive). For the same compound, the inhibition in assay [2] is 67.3%; in assay [10] it was 17.7% (inactive). This compound returned a score in assay [3] of -0.03. The same compound registered a rescue above control in assay [4] of 0. Besides, in assay [5], the cytochrome c release ratio turned out to be 0.71. The inhibition of aggregation in assay [6] worked out at 18.2%. In addition, the glutamate uptake change in assay [7] came out at 8.21%. The aggregation suppression score in assay [8] is -0.00186. Further, in [9], the parasite load remaining was 82.3% (inactive) and 0.045% (inactive). For the same compound, the viability in assay [9] was 62% and 0.315%. Also, the activity remaining in assay [11] was -3.51% (active). Further, the fold change is 1.62 (inactive) in assay [12] (stronger effect = lower value) and 0.728 in [12] (setting [25]). Also, the results for the cell count in assay [12] (setting [26]) and in assay [12] (setting [27]) were 630 and 389, respectively. The remaining NAD in assay [13] was 10 nM (inactive). In addition, in assay [14], the luciferase signal was 44 AU (inactive).

With `C[C@@H]1CC[C@@]2(NC1)O[C@H]1C[C@H]3[C@@H]4CC=C5C[C@@H](O)CC[C@]5(C)[C@H]4CC[C@]3(C)[C@H]1[C@@H]2C`, the parasite load remaining in assay [9] was 86.7% (inactive). In [9], this compound came in with a viability of 95.9%. Besides, in assay [10], the inhibition was 11.8% (inactive). For the same compound, the fold change was 0.905 (inactive) in assay [12] (stronger effect = lower value) and 1.06 in assay [12] (setting [25]). Besides, the cell count came to 9310 in [12] (setting [26]) and 10300 in assay [12] (setting [27]). The luciferase signal in assay [14] was 48 AU (inactive).

With `CC1(C)C(=O)C=C[C@@]2(C)C1=C(O)C(=O)[C@]1(C)[C@@H]2CC[C@@]2(C)[C@H](c3ccoc3)C[C@H]3O[C@]321`, in assay [10], the inhibition is 11.8% (inactive). Further, in assay [14], the luciferase signal was 12 AU (inactive).

With `CC(C)=CCC[C@]1(C)C=Cc2c(O)c3c(c(CC=C(C)C)c2O1)O[C@]12C(=C[C@@H]4C[C@H]1C(C)(C)O[C@@]2(C/C=C(/C)C(=O)O)C4=O)C3=O`, in [10], the inhibition is -17.6% (inactive). Moreover, the luciferase signal in assay [14] was 72 AU (inactive).

Take `C=CC12CCN(CC1)C(C(O)c1ccnc3ccc(OC)cc13)C2` (stereo unspecified): in assay [15], the growth inhibition is 72% (active). The inhibition was -6% (inactive) in assay [16] and -9% (inactive) in assay [17]. For the same compound, the result in assay [18], in [19], in assay [20] and in assay [21] was inactive.

`CNC(=O)Oc1cccc2c1OC(C)(C)C2`: in [10], the inhibition is -14.7% (inactive). Further, the luciferase signal in assay [14] is 44 AU (inactive).

With `O=C(O)COc1cc(Cl)c(Cl)cc1Cl`, the inhibition in assay [10] is 6.47% (inactive). In addition, the luciferase signal in assay [14] is 60 AU (inactive).

As to `CO[C@@H]1C[C@@H](C[C@H]2CC[C@H](C)[C@H]([C@@H](C)C(=O)O)O2)O[C@]2(O[C@](C)([C@H]3CC[C@@](C)(C4O[C@@H](C5O[C@@](O)(CO)[C@H](C)C[C@@H]5C)C[C@@H]4C)O3)C[C@H]2C)[C@@H]1C` (stereo partly specified), in assay [22], the EC50 is 175 nM (active). Further, the figures for the inhibition in [2] and in [10] were 49.6% and 10.1% (inactive), respectively. In addition, the score in assay [3] is 0.17. Moreover, the rescue above control in [4] was determined as 2.36. Besides, the cytochrome c release ratio in assay [5] was 0.42. The inhibition of aggregation in assay [6] was -0.07%. Besides, the normalised LDH release in [23] was found to be 0.812. Moreover, the glutamate uptake change in [7] is -43.9%. In addition, the aggregation suppression score in [8] came out at 0.0976.

On to `COC[C@]12CN(C=O)C3[C@@H]4C(OC)C1[C@]3(C1CC3(O)C(OC)C(O)C4(OC(C)=O)C1C3OC(=O)c1ccccc1)[C@@H](OC)C[C@H]2O` (stereo partly specified), for which the inhibition in assay [10] was -2.18% (inactive). Besides, the luciferase signal in assay [14] is 148 AU (inactive).

`CCCCCc1cc(O)c2c(c1)OC(C)(C)CC2C1=CCN(Cc2cccnc2)CC1` (stereo unspecified): the growth inhibition in assay [15] and in assay [24] was 97% (active) in each case. The inhibition was 15% (inactive) in assay [16] and -1% (inactive) in assay [17]. The result in assay [18], in assay [19], in assay [20] and in assay [21] was inactive.

(Values after PubChem BioAssay.)
